High-throughput results from PubChem.
This is a sample that favours compounds with a hit; in the whole collection about 1.2% have one here.
GSH bead fluor: compound fluoresces at 488/530 nm on GSH beads; GSH beads flow cytometry, compound fluorescence 488/530 nm; stronger effect = higher value; fluorescence (KMESF) at 10 µM; 190,000 tested, 0.25% active; AID 1776; in the data active means fluorescence above about 89;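 further: glutathione beads carrying GST-tagged Bcl family fusion proteins plus one bare bead set; values are compound well signal with DMSO vehicle wells as background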
RGS4-Gao reg: human RGS4-Galphao interaction regulation | P09471 | Multiplexed bead flow cytometry, RGS4-Galphao binding; actives lie on both sides | binding response (% of control), % at 10 µM | 220,000 tested, 0.33% active; in the data active means binding response below about 49% or above about 150%; inactive means in between;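 further: fluorescent Galphao activated with aluminum fluoride binding bead-coupled RGS4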
Target sequence (P09471 whole entry, looked up): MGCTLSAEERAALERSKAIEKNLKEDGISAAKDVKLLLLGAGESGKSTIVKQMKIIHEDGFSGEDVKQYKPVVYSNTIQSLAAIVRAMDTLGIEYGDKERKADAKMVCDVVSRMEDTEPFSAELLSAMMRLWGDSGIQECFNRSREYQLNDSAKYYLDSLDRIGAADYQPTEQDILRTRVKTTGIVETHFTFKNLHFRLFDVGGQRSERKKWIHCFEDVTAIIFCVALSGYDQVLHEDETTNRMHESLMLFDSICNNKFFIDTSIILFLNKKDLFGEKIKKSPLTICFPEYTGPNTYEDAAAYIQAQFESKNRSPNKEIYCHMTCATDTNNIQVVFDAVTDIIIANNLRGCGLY
RGS16-Gao HTS: RGS16-Galphao interaction regulator (human). O15492+P09471. bead-based flow cytometry RGS16-Galphao binding, fluorescence; actives lie on both sides. binding response (% of control), % at 10 µM. 220,000 tested, 0.38% active. AID 1441; call rule not given here;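 further: Galphao activated by GDP with aluminum fluoride before binding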
Target sequence (O15492 whole entry, looked up): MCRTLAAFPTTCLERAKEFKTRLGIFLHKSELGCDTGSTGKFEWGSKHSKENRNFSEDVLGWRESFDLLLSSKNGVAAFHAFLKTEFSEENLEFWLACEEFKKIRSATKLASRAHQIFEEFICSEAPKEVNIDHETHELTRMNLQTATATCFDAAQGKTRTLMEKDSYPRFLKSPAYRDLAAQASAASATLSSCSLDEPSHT
Target sequence (P09471 whole entry, looked up): as the sequence (P09471 whole entry, looked up) above
RGS7-Gao: modulates binding of RGS7 to human Galphao. Multiplexed bead flow cytometry; actives lie on both sides. 220,000 tested, 0.35% active. AID 1439. P09471. binding response (% of control), % at 10 µM; in the data active means binding response below about 49% or above about 150%; inconclusive means no clear call, values can overlap the other calls; inactive means in between;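 further: fluorescent Galphao held in activated GDP-AlF4 state binding bead-coupled RGS7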
Avidin fluor: avidin bead compound fluorescence profile. fluorescence (KMESF) at 10 µM. Avidin beads, compound fluorescence 488/530 nm, flow cytometry; stronger effect = higher value. 220,000 tested, 0.38% active; in the data active means fluorescence above about 47
RGS8-Gao reg: human RGS8-Galphao interaction regulation. P09471. multiplexed bead flow cytometry, RGS8-Galphao binding; actives lie on both sides. response (percent of control binding), % at 10 µM. 220,000 tested, 0.34% active. AID 1423; in the data active means response below about 60% or above about 140%; inactive means in between;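 further: Galphao activated as the GDP aluminium fluoride complex binding bead-coupled RGS8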
The depositor's hits bear a star; u = inconclusive; x = no result shown; ! = a repeat was not active.

SMILES	GSH bead fluor	RGS4-Gao reg	RGS16-Gao HTS	RGS7-Gao	Avidin fluor	RGS8-Gao reg
CC(C(=O)Nc1ccc(F)c(F)c1F)N(C)CC(=O)Nc1ccccc1Br (stereo unspecified)	16	100.4	100.2	100.4	5	99.9
CC(=O)c1cc(F)c(N2CCN(C(=O)COc3ccc(F)cc3)CC2)cc1C	93*	103.1	103.0	104.0	5	105.3
OC(CNCc1ccco1)Cn1c2ccccc2c2ccccc21 (stereo unspecified)	263*	96.1	99.6	102.1	6	104.6
CC(C)CC(NC(=O)c1ccc(Cl)cc1)C(=O)OCC(=O)c1ccc2c(c1)NC(=O)CO2 (stereo unspecified)	239*	109.6	100.4	110.7	4	108.0
CN1/C(=C\C=C2/C(=O)Oc3ccccc3C2=O)C(C)(C)c2ccccc21	68	135.1	133.0	142.4	90*	102.6
Cc1ccc(S(=O)(=O)NCc2ccc(C(=O)NCc3cccnc3)cc2)cc1	8	103.1	118.8	102.8	22	105.7
COC(=O)c1sc(-c2ccc(Cl)cc2)cc1N	x	103.8	99.6	u	3	101.1
O=C(C[n+]1cccc(CNC(=O)c2ccc(OC(F)F)cc2)c1)Nc1cccc(C(F)(F)F)c1	9	105.5	107.2	104.1	4	106.5
CN(C)Cc1cccc([N+](=O)[O-])c1O	x	87.5	90.4	u	11	94.6
O=C1c2ccncc2C(=O)N1CO	11	-31.1*	-19.9*	-10.4*	-3	8.6*
Cc1nc2cc(NC(=O)N3CC4(C)CC3CC(C)(C)C4)ccc2n1C (stereo unspecified)	19	99.2	97.5	105.2	48*	98.2
CCOC(=O)c1cccc(NC(=O)CSc2nnc(C)n2Cc2ccccc2)c1	18	95.3	99.0	93.9	36	100.6
O=C(/C=C\c1ccc(-c2cccc([N+](=O)[O-])c2)o1)N1CCOCC1	10	100.5	96.4	91.0	8	96.6
CS(=O)(=O)N1CCN(c2ccccc2NC(=O)c2cccs2)CC1	10	98.0	98.1	98.0	47*	98.6
O=C1N(CN2CCN(Cc3ccccc3)CC2)c2ccccc2C12OCCCO2	11	100.1	108.3	100.2	21	102.8
COC(=O)c1cc2c(ccn2-c2ccc(F)cc2)n1C(C)C	10	108.7	102.4	110.7	52*	103.6
CC(Oc1ccc(Cl)cc1Cl)C(=O)Nc1ccc(OCC(=O)O)cc1 (stereo unspecified)	18	103.0	99.7	98.6	5	107.1
Cc1nn(CC(=O)O)c(=O)c2ccccc12	263*	108.2	107.1	108.0	7	104.5
O=C(CN1CCC(NC(=O)c2ccco2)CC1)Nc1cccc2ccccc12	120*	118.7	109.0	116.5	6	107.2
Cc1cc(N)nc(C)c1C#N	20	99.7	100.5	98.4	10	100.1
COc1ccc(/C(O)=C2/C(=O)C(=O)N(Cc3ccco3)C2c2cccs2)cc1 (stereo unspecified)	17	102.5	110.2	106.9	23	103.6
CCOC(=O)c1cn(CC2CC2)c2cc(F)c(F)cc2c1=O	26	109.5	111.7	148.0	54*	102.3
COc1ccc(-c2cc(C(=O)Nc3c(C)nn(Cc4ccc(Cl)cc4)c3C)no2)cc1	49	145.7	164.6	135.0	50*	110.6
Nc1ccnn1Cc1cccs1	19	99.7	110.3	102.4	11	103.1
Cc1ccc(C(=O)CSc2ccccn2)cc1	16	104.2	121.5	147.1	65*	106.4
SMILES	GSH bead fluor	RGS4-Gao reg	RGS16-Gao HTS	RGS7-Gao	Avidin fluor	RGS8-Gao reg
O=C(Nc1ccccc1N1CCCCC1)c1cccs1	34	107.6	106.1	107.5	14	101.9
NC(=O)C1CCCN(C(=O)c2ccc(Cl)cc2)C1 (stereo unspecified)	39	97.4	99.4	97.6	9	97.5
O=C(CCSCc1cccc(Cl)c1)NCCc1ccccc1	17	99.2	104.1	98.8	18	100.6
CCN(CC)CCNC(=O)c1ccccc1C(=O)c1ncc[nH]1	19	112.6	112.2	139.4	107*	106.2
O=C(CSc1nnc(COc2cccc3cccnc23)o1)N1CCN(C(=O)c2ccco2)CC1	136*	116.8	108.4	111.6	6	107.6
COC(=O)C(C(=O)OC)c1ccccc1[N+](=O)[O-]	272*	101.8	101.7	99.7	7	100.3
CCOC(=O)C1=C(C)NC2=C(C(=O)CC(C)(C)C2)C1c1coc2ccccc2c1=O (stereo unspecified)	19	106.6	122.0	106.4	60*	103.5
NS(=O)(=O)c1ccc(-c2ccc(/C=C3\C(=O)Nc4cc(Cl)ccc43)o2)cc1	4	91.3	95.3	90.7	10	100.1
CCN1/C(=C/c2ccc3cc(C)ccc3[n+]2CC)Sc2cc(C)c(C)cc21	15	112.8	91.2	143.9	25	79.7
Cc1cc(/C=C2\SC(=S)N(C)C2=O)c(C)n1-c1cccc(O)c1	x	96.2	98.8	u	6	102.5
COc1ccc(NC(=S)N(CCN(C)C)C(C)c2ccco2)cc1Cl (stereo unspecified)	152*	111.0	121.3	112.8	28	104.0
Cc1c2cc(O)c(=O)cc-2oc2cc(O)c(O)cc12	x	25.0*!	89.8	-4.9*!	6	31.4*!
Cc1ccc(C)c(-c2nc3cc(N)ccc3o2)c1	14	100.6	90.4	106.0	61*	96.6
CC1(c2ccc(Cl)cc2)NC(=O)CS1 (stereo unspecified)	19	100.6	108.2	100.2	11	102.5
CC1Oc2ccccc2N(CC(=O)NCc2ccccc2)C1=O (stereo unspecified)	24	100.0	104.4	103.5	11	102.7
CC(C)C(OC(=O)c1cc2sccc2n1C)C(=O)NCC1CCCO1 (stereo unspecified)	254*	113.7	155.1	114.9	7	118.4
CC1CCC2(CC1)NC(CO)(CO)CO2 (stereo unspecified)	22	97.7	69.7	96.9	15	94.1
COc1ccc2c(c1OC)C(=O)OC2Nc1ccc(S(=O)(=O)N=C(N)N)cc1 (stereo unspecified)	x	88.5	92.0	u	5	96.4
Cc1ccc(S(=O)(=O)Nc2ccc3nc(N)sc3c2)cc1	27	98.8	99.5	108.1	49*	100.3
Cc1ccc(N=c2sc(C)c(C)n2C)cc1	8	100.1	102.5	101.6	5	101.8
O=C(COc1ccc([N+](=O)[O-])cc1)Nc1ccc2c(c1)OCO2	15	104.0	104.6	99.7	8	102.5
Cc1ccc(N(CC(=O)NCc2ccco2)C(=O)CCC(=O)Nc2ccccn2)cc1C	254*	100.3	103.8	99.0	8	98.0
CC(=O)c1ccc(NS(=O)(=O)c2ccc(N)cc2)cc1	12	93.2	69.2	94.6	15	92.8
